Only some compounds are listed: those with a hit (about 2.6% of all), similar ones and a draw of the others.
Exocytosis inh: blocks lytic granule exocytosis | TALL-104 LAMP-1 surface exposure, flow cytometry; cells stimulated with thapsigargin and PMA | inhibition, % at 10 µM | 360,000 compounds, 0.66% hits | AID 651702;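 active means inhibition above about 55%, limit read from the data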
PfM18AAP inh: PfM18AAP enzyme inhibition; recombinant PfM18AAP, H-Glu-NHMec fluorogenic cleavage; inhibition, % at 7.35 µM; 290,000 compounds, 1.2% hits; AID 1822;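 active means inhibition above the campaign mean inhibition over all tested compounds plus 3 SD, cut at about 28% in these data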;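 further: 0% = plate median of test compound wells and 100% = 2 mM ZnCl2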
Platelet DG rel: modulates dense granule release in human platelets; 300,000 compounds, 0.22% hits; inhibition, %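 (compounds screened at 7.5 µM in platelet-rich plasma)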; AID 1663; human platelet-rich plasma, SFLLRN dense granule ATP release, luminescence;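 active means mean replicate score, as percent of positive control, at or above 50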
Rce1 inh: inhibitors of yeast Ras-converting enzyme | yeast membranes, quenched prenylated peptide cleavage fluorescence | calls only | 290,000 compounds, 0.27% hits;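 active means fall in fluorescence gain of 50% or more versus controls, with final raw signal at or below 3038400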;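 further: plate controls were neutral control wells for no effect and wells lacking membranes for full effect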
ABHD5-PLIN5 inh: ABHD5-PLIN5 protein interaction inhibition | AID 602281 | 360,000 compounds, 0.78% hits | inhibition, % at 4 µM | Q00G26+Q8WTS1 | Split G. princeps luciferase complementation, luminescence, 4 h;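 active means inhibition above the mean inhibition across every tested compound plus 3 SD, cut at about 22% in these data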;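 further: 0% = DMSO only wells and the 100% control is not disclosed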
Target sequence (Q00G26 whole entry, looked up): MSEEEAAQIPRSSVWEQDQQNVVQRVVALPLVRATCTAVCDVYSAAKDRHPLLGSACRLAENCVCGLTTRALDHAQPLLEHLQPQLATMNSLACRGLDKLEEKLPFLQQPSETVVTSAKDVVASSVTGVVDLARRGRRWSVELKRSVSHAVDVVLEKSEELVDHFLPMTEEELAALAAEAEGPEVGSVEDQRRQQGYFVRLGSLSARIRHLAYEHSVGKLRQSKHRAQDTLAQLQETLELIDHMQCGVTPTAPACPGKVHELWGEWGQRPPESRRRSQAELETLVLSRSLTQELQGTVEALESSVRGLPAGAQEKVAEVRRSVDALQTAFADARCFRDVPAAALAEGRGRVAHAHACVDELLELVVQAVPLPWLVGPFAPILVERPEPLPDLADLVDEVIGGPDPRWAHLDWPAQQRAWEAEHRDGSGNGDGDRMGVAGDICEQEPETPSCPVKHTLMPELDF
Target sequence (Q8WTS1 whole entry, looked up): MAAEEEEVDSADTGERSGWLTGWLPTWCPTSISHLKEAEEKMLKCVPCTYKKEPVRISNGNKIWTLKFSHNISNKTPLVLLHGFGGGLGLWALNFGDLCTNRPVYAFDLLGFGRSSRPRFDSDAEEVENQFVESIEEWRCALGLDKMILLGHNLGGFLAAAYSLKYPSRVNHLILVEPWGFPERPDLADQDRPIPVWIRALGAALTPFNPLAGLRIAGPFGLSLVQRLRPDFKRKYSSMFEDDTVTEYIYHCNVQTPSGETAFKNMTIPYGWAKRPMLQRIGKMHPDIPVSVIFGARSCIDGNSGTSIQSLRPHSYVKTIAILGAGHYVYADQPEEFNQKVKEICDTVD
Exocytosis CP01: lytic granule exocytosis inhibition; shares compounds with Exocytosis inh; TALL-104 cells, LAMP-1 externalization, flow cytometry; stimulated with PMA plus thapsigargin; inhibition, % at 10 µM; 1,500 compounds, 11% hits; AID 651954; in the data active means inhibition above about 60%;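 further: 0% = stimulated vehicle wells and 100% = unstimulated wells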
* hit, by the source's call; i = inactive; nt = no result shown.

SMILES	Exocytosis inh	PfM18AAP inh	Platelet DG rel	Rce1 inh	ABHD5-PLIN5 inh	Exocytosis CP01
O=C(Nc1ccc(F)cc1F)C1CCCN(c2ncnc3c2nc2n3CCCCC2)C1 (stereo not given)	-2.4	-4.3	-0.1	i	8.0	nt
O=C(CSc1nc2ccccc2[nH]1)Nc1cc(C(F)(F)F)ccc1N1CCOCC1	62.4*	3.2	1.7	i	1.4	-3.2
N#Cc1ccc(C(=O)N2CCCCC2c2cc(C(=O)Nc3cccc(C#N)c3)no2)cc1 (stereo not given)	3.6	nt	nt	nt	-1.3	nt
Clc1ccc(-c2noc3c2-c2nc(Cc4cccc5ccccc45)sc2CC3)cc1	73.7*	nt	-3.3	i	-2.8	-13.5
O=C(/C=C/c1ccccc1Br)c1ccc2c(c1)OCO2	19.8	-7.4	-8.6	i	-0.4	nt
C[C@@H]1CN([C@@H](C)CO)C(=O)c2cc(NS(C)(=O)=O)ccc2O[C@@H]1CN(C)Cc1ccc(C(F)(F)F)cc1	61.5*	nt	nt	nt	3.4	-14.7
Cc1ccccc1Nc1nc(N)nc(COC(=O)c2ccc(S(=O)(=O)N(C)C)cc2)n1	63.0*	-7.8	6.4	i	4.8	-13.0
NC(N)=NC(=O)c1nc(Cl)c(N2CCCCCC2)nc1N	0.1	nt	nt	nt	3.8	nt
Cc1ccc(-n2c(CCc3ccccc3)nnc2SCC(=O)NCc2ccccc2)cc1C	68.1*	-2.5	5.5	i	-0.5	12.7
CCCCOc1ccc(S(=O)(=O)Nc2ccc(NC(C)=O)cc2)cc1	2.2	-11.2	-1.4	nt	0.8	nt
Cc1ccc(CN2CCc3[nH]c(=S)[nH]c(=O)c3C2)cc1	-1.2	19.7	-9.0	i	-15.5	nt
CC1(C)CC(=O)C2=C(C1)NC(SCC(=O)Nc1ccccc1)=C(C#N)C21CCCCC1	6.1	1.7	4.1	i	-8.4	nt
CCc1ccc(NC(=O)CSc2nc3ccccc3c(=O)n2CCCN2CCC(C)CC2)cc1	86.7*	-2.5	4.1	i	10.1	17.3
Cc1ccc(C(=O)C=Cc2cccc(C)c2)cc1	-1.0	nt	nt	nt	14.6	nt
CCN(CC)c1ccc(-n2c(O)c(C=C3N=c4ccccc4=N3)sc2=S)cc1	-0.8	-0.1	-13.1	i	-2.2	nt
CCOC(=O)c1c(NC(=O)c2nn(CC)cc2Br)sc2c1CCCCC2	2.9	5.5	4.1	i	-8.8	nt
COc1ccc(N(CC(=O)NCCSCc2ccc(Cl)cc2)S(C)(=O)=O)cc1Cl	66.8*	1.1	3.3	i	1.1	-0.3
CCC(C(=O)NCCc1ccc(C)cc1)n1nc(C)c2c(C)n(-c3ccccc3)nc2c1=O (stereo not given)	85.7*	-7.5	5.0	i	-15.1	-3.5
CCCc1ccc(-c2cc(C(=O)NN3CCOCC3)c3ccccc3n2)cc1	-2.8	-7.3	4.7	i	8.5	nt
O=C(CSc1n[nH]c(=O)[nH]c1=O)NCC1CCCCC1	-1.4	3.5	-1.5	i	-4.0	nt
COc1ccc(NC(=O)C(OC(=O)c2cnc(C)cn2)c2ccccc2)cc1Cl (stereo not given)	6.3	nt	-7.6	i	8.0	nt
Cc1cccc(N2C(=O)CC(Sc3nnc(C)s3)C2=O)c1 (stereo not given)	67.4*	-46.1	20.6	i	1.6	-1.2
COc1cccc(/C=C2\CCc3ccccc3C2=O)c1	-8.1	4.0	48.7	i	7.2	nt
O=C(CSc1nccn(-c2cccc(F)c2)c1=O)Nc1ccc(Cl)cc1F	76.3*	24.6	-0.7	nt	-17.5	-9.8
O=C(O)c1ccc(Cl)c(S(=O)(=O)N(Cc2ccccc2)c2ccccc2)c1	62.6*	-13.6	0.6	nt	6.5	-13.3
SMILES	Exocytosis inh	PfM18AAP inh	Platelet DG rel	Rce1 inh	ABHD5-PLIN5 inh	Exocytosis CP01
C=C1CC2(OC1=O)c1ccccc1CCc1ccccc12	90.2*	nt	nt	nt	59.6*	-10.1
COc1ccc(N(CC(=O)NCCSCc2cccc(Cl)c2)S(C)(=O)=O)cc1Cl	59.8*	0.4	5.8	i	-0.2	-9.7
COC(=O)c1ccc(OCC(O)CN2CCc3cc(OC)c(OC)cc3C2c2ccccc2)cc1 (stereo not given)	73.5*	-13.3	0.7	i	-4.8	-12.1
O=C(c1cc(COc2c(F)cccc2F)on1)N1CCC(c2ccncc2)CC1	86.3*	2.7	8.2	i	1.3	-14.6
CC(NC(=S)Nc1ccc(F)cc1)c1ccccc1 (stereo not given)	73.8*	9.8	-3.6	i	4.0	-4.7
COc1cccc(OC2(C)CCN(Cc3ccc(-c4ccccn4)cc3)C2)c1 (stereo not given)	-16.5	nt	nt	nt	2.1	nt
COc1ccccc1N1CCN(C2CCCN(C(=O)CC(F)(F)F)C2)CC1 (stereo not given)	-4.3	2.6	8.7	i	-2.1	nt
